High-throughput results from PubChem BioAssay.
WRN inhibitor: inhibitors of human WRN helicase | Q14191 | WRN helicase unwinding, fluorescent forked duplex, kinetic | Potency, µM (highest dose often 114 µM), inactives show top-dose activity change, negative = inhibition, hits mostly inhibitors | 360,000 compounds, 0.46% hits; also: potency is read from the fitted curve at half-maximal effect; % is scaled to controls: 0 for no effect and ±100 for the full control effect; nearly all actives have a fitted effect of over 55% in size
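Enzyme (20 nM final) and test compound sit together 15 min at room temperature before substrate addition. Substrate is a single-forked duplex oligonucleotide (100 nM) labelled with fluorophore and quencher, with 2 mM ATP; helicase unwinding raises red fluorescence, read kinetically.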
TCR act: T cell receptor activation. 330,000 tested, under 10 active. primary human leukocytes, anti-CD3, IL-2 HTRF, 48 h. Potency, µM (top dose mostly 9.22 µM), without a hit: at the highest dose activation of IL-2 secretion, hits mostly activators; also: % of control where 0% means no effect
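Primary human leukocytes incubated 48 hr with anti-CD3 beads plus compound, without co-stimulation. Secreted IL-2 measured by HTRF (europium cryptate/d2 anti-IL-2 pair, 320 nm excitation, 665 nm emission).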
PI5P4Ka inh: blocks human PI5P4K alpha kinase activity; max response, %; P48426; 330,000 compounds, 1.2% hits; PI5P4Kalpha enzyme, ADP-Glo luminescence, 60 min; hits give low values; active = max response of -50% or lower; inconclusive = between -30% and -50%; inactive = -30% or higher; also: value at the top dose of about 77 µM; % is scaled to controls: 0 for no effect and ±100 for the full control effect
Target sequence (P48426 whole entry, looked up): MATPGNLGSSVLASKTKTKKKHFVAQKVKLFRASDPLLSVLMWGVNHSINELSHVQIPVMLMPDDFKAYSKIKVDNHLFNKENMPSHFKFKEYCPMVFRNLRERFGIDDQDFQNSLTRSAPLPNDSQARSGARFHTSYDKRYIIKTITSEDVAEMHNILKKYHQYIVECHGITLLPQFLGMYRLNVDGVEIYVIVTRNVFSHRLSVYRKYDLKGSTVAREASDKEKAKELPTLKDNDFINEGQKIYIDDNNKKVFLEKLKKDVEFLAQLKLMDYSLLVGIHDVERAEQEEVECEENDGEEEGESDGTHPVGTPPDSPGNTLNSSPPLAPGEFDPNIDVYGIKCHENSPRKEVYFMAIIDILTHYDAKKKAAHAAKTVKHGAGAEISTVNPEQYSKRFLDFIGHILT
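PI5P4Kalpha ADP-Glo assay; 5 microM ATP final; 60 min RT reaction; HEPES pH 7.4/EGTA/CHAPS, 5% DMSO; controls lacking substrate or enzyme; luminescent end-point.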
VDR inhibitor: inhibitors of human vitamin D receptor. P11473. VDR-SRC2-3 peptide fluorescence polarization, 2 h. Potency, µM, without a hit: max response, negative = inhibition, hits mostly inhibitors. 400,000 compounds, 0.93% hits. AID 504847; also: potency is read from the fitted curve at half-maximal effect; % is scaled to controls: 0 for no effect and ±100 for the full control effect
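Reagent solutions, kept cold and dark, are dispensed first; compounds are then pinned in at 23 nl, plates briefly spun, and incubated 2 h at ambient temperature. Inhibition of VDR–SRC2-3 peptide binding is read by fluorescence polarization.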
PLK1 PBD inh: inhibitors of human PLK1 polo-box domain binding; Plk1 PBD binding of FITC phosphopeptide, fluorescence polarization; Potency, µM, for the others: max response, negative = inhibition, actives largely listed as inhibitors; 360,000 compounds, 2.8% hits; AID 720504; also: potency is read from the fitted curve at half-maximal effect; series mostly up to about 57 µM; % is scaled to controls: 0 for no effect and ±100 for the full control effect; nearly all actives have a fitted effect of over 65% in size
FEN1 inh: blocks human flap endonuclease 1 | Potency, µM (series often up to 114 µM), for inactives: at the top dose activity change, negative = inhibition, most hits filed as inhibitors | 390,000 compounds, 0.35% hits | Recombinant FEN1 flap cleavage, fluorescence, 15 min | AID 588795 | P39748; also: potency is read from the fitted curve at half-maximal effect; % is scaled to controls: 0 for no effect and ±100 for the full control effect; nearly all actives have a fitted effect of over 65% in size
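In this screen, 50 nM flap DNA substrate was added to 10 nM FEN1 pretreated with compound for 15 min at room temperature; cleavage was followed with reads at 0 and 15 min, and Hill fitting gave concentration–response parameters.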
Numbers without * were called inactive; ! = not active in a repeat; [ ] = another dose, or the depositor's remark. Rows were chosen to be rich in hits. Some 3.7% of all compounds tested hit in one or more screens of this group. Unless noted, calls follow the shape of the dose curve; as a rule, active = well fitted curve in the direction sought with a large enough effect; inconclusive = small, poorly fitted or top-dose-only effect, or another doubt; inactive = no such curve, though single readings can be large; an effect the other way counts as inactive or inconclusive.

CCCC[C@H](NC(=O)[C@@H]1CCCN1C(=O)[C@H]1CCCN1C(=O)[C@H](Cc1ccccc1)NC(=O)[C@@H](Cc1c[nH]c2ccccc12)NC(=O)[C@H](C)NC(=O)[C@H](CCCN=C(N)N)NC(=O)OC(C)(C)C)C(N)=O was read as VDR inhibitor 0.1%.
COc1ccc(S(=O)(=O)NCc2cccn2Cc2cc(C)ccc2C)cc1OC was read as VDR inhibitor 9.2% and FEN1 inh 0.9%.
Screening COc1ccc(Br)cc1CNc1ccc2[nH]c(=O)[nH]c2c1 returned WRN inhibitor 2.9%, TCR act -10.0%, PI5P4Ka inh -0.2, VDR inhibitor 15.7%, PLK1 PBD inh -5.2% and FEN1 inh -6.5%.
`Cc1ccc(NC(=O)COC(=O)c2ccccc2OCC(=O)Nc2ccc(Br)cc2)c(C)c1` gave FEN1 inh 9.5%.
O=C(COC(=O)CSc1ccc([N+](=O)[O-])cc1)NCCCc1ccccc1 was read as WRN inhibitor -8.1%, TCR act -0.4%, PI5P4Ka inh inconclusive, VDR inhibitor 70.8µM*, PLK1 PBD inh 8.44µM* and FEN1 inh 3.3%.
For CC1CC=CC2C1C(=O)N(Cc1ccccc1)C2c1ccc(Br)cc1F (centres undefined) the results were VDR inhibitor -26.3% and FEN1 inh -6.9%.
`CCCc1cc2c(=O)c(-c3nc4ccccc4s3)c(COCC(=O)O)oc2cc1O` gave WRN inhibitor -23.0%, TCR act 3.5%, PI5P4Ka inh -74.1*, VDR inhibitor 2.5%, PLK1 PBD inh -23.7% and FEN1 inh -4.4%.
O=C(CSc1nccc(=O)[nH]1)c1c[nH]c2ccccc12 was read as WRN inhibitor -0.5%, TCR act -1.4%, PI5P4Ka inh 0.2, VDR inhibitor 6.7%, PLK1 PBD inh -0.4% and FEN1 inh 14.2%.
`CC(C)c1ccc(N2C(=O)CC(Sc3ncn[nH]3)C2=O)cc1` (centres undefined) gave WRN inhibitor 5.7%[57.1 µM], TCR act -7.6%, PI5P4Ka inh -24.5, VDR inhibitor 19.1%, PLK1 PBD inh 26.7µM* and FEN1 inh -1.1%.
For Cc1nc(C(=O)NNC(=O)Nc2ccccc2)cs1 the results were WRN inhibitor -20.8%, TCR act 8.4%, PI5P4Ka inh 3.0, VDR inhibitor -9.9%, PLK1 PBD inh 0.3% and FEN1 inh 0.1%.
Screening CC(/C=C/C(=O)c1ccc(C)cc1)=C\c1ccccc1 returned WRN inhibitor -7.4%, TCR act -3.1%, PI5P4Ka inh 7.5, VDR inhibitor -3.1%, PLK1 PBD inh -3.6% and FEN1 inh 16.7%.
For N#C/C(=C/c1ccc(OCc2ccc(C(=O)O)cc2)cc1)C(=O)Nc1ccccc1 the results were WRN inhibitor -16.8%, TCR act -3.3%, PI5P4Ka inh -7.0, VDR inhibitor inconclusive, PLK1 PBD inh inconclusive and FEN1 inh inconclusive.
CCn1cc(Cl)c(C(=O)NNC(=O)CCn2cc([N+](=O)[O-])cn2)n1 was read as WRN inhibitor 2.9%, TCR act -0.7%[46.1 µM], PI5P4Ka inh 4.1, VDR inhibitor 0.3%, PLK1 PBD inh -1.4% and FEN1 inh 0.1%.
CCN1c2ccccc2N(C)C1(C)c1ccccc1 (centres undefined) was read as WRN inhibitor inconclusive, TCR act 2.1%[46.1 µM], PI5P4Ka inh -14.0, VDR inhibitor inconclusive, PLK1 PBD inh 1.68µM* and FEN1 inh -0.8%.
`CC(=O)N[C@@H](CSC/C=C(\C)CC/C=C(\C)CCC=C(C)C)C(=O)O` gave VDR inhibitor 50.1µM*!.
Screening CCOc1cc(C(=S)N2CCOCC2)ccc1OS(=O)(=O)c1ccccc1 returned WRN inhibitor -1.0%, TCR act 4.4%[46.1 µM], PI5P4Ka inh 2.8, VDR inhibitor -5.1%, PLK1 PBD inh -5.2% and FEN1 inh 0.4%.
For C/C(N)=C(/C#N)C(=O)COC(=O)c1cccc2ccccc12 the results were WRN inhibitor -2.0%, TCR act -0.2%[46.1 µM], PI5P4Ka inh 4.2, VDR inhibitor -3.1%, PLK1 PBD inh -9.5% and FEN1 inh 2.9%.
Screening CCC(=O)OCC(=O)Nc1cc(C)c(C)cc1[N+](=O)[O-] returned WRN inhibitor 1.1%, TCR act 0.8%[46.1 µM], PI5P4Ka inh 5.9, VDR inhibitor -8.1%, PLK1 PBD inh 23.8µM* and FEN1 inh -8.7%.
CN(C(=O)CSc1nnc(-c2ccc([N+](=O)[O-])cc2)o1)c1ccccc1 was read as VDR inhibitor 2.5% and FEN1 inh 4.8%.
CC(=O)c1cccc(NC(=O)N2CCCC2C(=O)Nc2ccc3c(c2)OCO3)c1 (centres undefined) was read as WRN inhibitor -10.5%, TCR act 0.7%, PI5P4Ka inh 1.5, VDR inhibitor -4.7%, PLK1 PBD inh 29.9µM* and FEN1 inh 15.7%.
CC(C)CCn1nnc2sc(-c3ccccc3)cc2c1=O was read as VDR inhibitor 4.9% and FEN1 inh 14.4%.
`C/C(=N\NC(=O)c1cc(C)nc2ccccc12)c1ccco1` gave WRN inhibitor -7.8%, TCR act -0.4%, PI5P4Ka inh 3.3, VDR inhibitor -3.9%, PLK1 PBD inh -2.1% and FEN1 inh 6.5%.
`O=C1NC(=S)S/C1=C\c1ccc(SCc2ccco2)o1` gave WRN inhibitor 8.91µM*, TCR act -6.6%[46.1 µM], PI5P4Ka inh -99.3*, VDR inhibitor 44.7µM*, PLK1 PBD inh 2.99µM* and FEN1 inh inconclusive.
For COc1ccc(CN=Cc2c(O)[nH]c3ccccc23)cc1 the results were WRN inhibitor -20.2%, TCR act 0.2%, PI5P4Ka inh -19.7, VDR inhibitor -7.0%, PLK1 PBD inh 21.2µM* and FEN1 inh -1.1%.
Screening Cc1cc(OC(C)C(=O)NCc2cccnc2)c2c(C)cc(=O)oc2c1 (centres undefined) returned WRN inhibitor -1.4%, TCR act 3.1%, PI5P4Ka inh 3.7, VDR inhibitor -15.9%, PLK1 PBD inh 26.7µM* and FEN1 inh 4.2%.
CCCCC1(C)NC(=S)N2N1C(=S)NC2(C)CCCC (centres undefined) was read as WRN inhibitor 56.2µM*, TCR act 4.8%, PI5P4Ka inh inconclusive, VDR inhibitor 79.4µM*, PLK1 PBD inh -0.4% and FEN1 inh 5.7%.
Screening O=[N+]([O-])c1cnccc1Nc1ccccc1 returned WRN inhibitor 7.5%, PI5P4Ka inh -2.5, VDR inhibitor inconclusive, PLK1 PBD inh 26.7µM* and FEN1 inh -10.5%.
For CC(C)C(=O)N1CCC(n2nccc2NC(=O)CCc2ccccc2)CC1 the results were WRN inhibitor 0.7%, TCR act -9.6%, PI5P4Ka inh -22.5, VDR inhibitor inconclusive, PLK1 PBD inh 3.36µM* and FEN1 inh 11.1%.
